LASV entry inh – blocks Lassa virus binding to or entry into cells; Lassa virus pseudotype entry inhibition, cell reporter; Potency, µM (doses to about 37.9 µM), for the others: top-dose activity change, negative = inhibition, hits mostly inhibitors; 1.2% of 300,000 active; AID 540256; calls by dose curve; tested in HEK293 cells; note: potency is the fitted concentration of half-maximal effect; % is set by controls: 0 for no effect and ±100 for the full control effect; nearly all actives have a fitted effect of over 50% in size
HCMV inh – blocks human cytomegalovirus replication. HFF cells, HCMV-luciferase reporter, 72 h; active compounds read low. activity change, negative = inhibition, % at 57.5 µM. 4.5% of 410,000 active. AID 1259415; in the data active = activity change below about -60%; inconclusive = no clear call, values can overlap the other calls; inactive = above about -39%; note: % is set by controls: 0 for no effect and ±100 for the full control effect
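Inhibition of viral replication was scored as loss of reporter luminescence in HFFs infected with HCMV-luciferase (MOI 1 PFU/cell) for 72 h; compounds tested at 2 doses, normalized to buffer and Salinomycin controls.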
FMDV inh – blocks foot and mouth disease virus; FMDV antiviral cell-based qHTS; Potency, µM (top dose mostly 57.9 µM), inactives show at the top dose activity change, negative = inhibition, usual class: inhibitors; 1.2% of 410,000 active; calls by dose curve; tested in HEK293T cells; note: read-out not given here; potency is the fitted concentration of half-maximal effect; % is set by controls: 0 for no effect and ±100 for the full control effect; nearly all actives have a fitted effect of over 45% in size
HCV inhibitor – blocks hepatitis C virus | Potency, µM (titrated, usually from 41.8 µM), inactives show at the top dose activity change, negative = inhibition, hits mostly inhibitors | Huh7.5.1 HCVcc-Cre infection, luciferase reporter, 44 h | 3.4% of 340,000 active; note: potency is the fitted concentration of half-maximal effect; % is set by controls: 0 for no effect and ±100 for the full control effect
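Whole-lifecycle infectious HCVcc-Cre system; cells 1,000/well, compound then virus (~0.5 moi) added 4 h after plating, 44 h culture. Luciferase read 15 sec following 15 min substrate incubation, room temp.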
SARS PLP yeast – inhibitors of SARS-CoV papain-like protease in yeast; S. cerevisiae expressing SARS-CoV PLpro, growth rescue; Potency, µM (titrated, usually from 32.9 µM), for inactives: at the highest dose activity, positive = growth rescue, actives largely listed as activators; 0.19% of 330,000 active; calls by dose curve; note: potency is the fitted concentration of half-maximal effect; 0% is about no effect; nearly all actives have a fitted effect of over 55% in size
MARV entry inh – Marburg virus entry inhibition; AID 540276; 1.8% of 300,000 active; Potency, µM (top dose mostly 37.8 µM), for inactives: at the highest dose activity change, negative = inhibition, usual class: inhibitors; Marburg virus pseudotyped entry inhibition, cell reporter; calls by dose curve; tested in HEK293 cells; note: potency is the fitted concentration of half-maximal effect; % is set by controls: 0 for no effect and ±100 for the full control effect
HCV confirm – HCV inhibition, cherry-pick confirmation; HCVcc-Cre infectious virus cell assay, luciferase, inhibition; shares compounds with HCV inhibitor; 78% of 640 active; AID 720575; Potency, µM (top dose mostly 41.8 µM), inactives show at the highest dose activity, negative = inhibition, most hits filed as inhibitors; note: potency is the fitted concentration of half-maximal effect; nearly all actives have a fitted effect of over 80% in size
HCV host tox – host cell cytotoxicity counter-screen for HCV inhibitors | shares compounds with HCV inhibitor | HCV host cell line cytotoxicity counterscreen | 22% of 640 active | Potency, µM (series often up to 41.8 µM), for inactives: at the top dose activity change, negative = cytotoxicity, hits mostly inhibitors;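 note: potency is the fitted concentration of half-maximal effect; 44 h compound exposure; % is set by controls: 0 for no effect and ±100 for the full control effect; nearly all actives have a fitted effect of over 55% in size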
* hit, by the source's call; ? = inconclusive; . = no result given; ! = not active in a repeat; [ ] = remark or other dose. A selection: hits, their analogues and other compounds. The true share with any hit is near 8%. Unless noted, calls come from the whole dose curve; as a rule, active = well fitted curve in the direction sought with a large enough effect; inconclusive = small, poorly fitted or top-dose-only effect, or another doubt; inactive = no such curve, though single readings can be large; an effect the other way counts as inactive or inconclusive.

SMILES	LASV entry inh	HCMV inh	FMDV inh	HCV inhibitor	SARS PLP yeast	MARV entry inh	HCV confirm	HCV host tox
c1ccc2c(N3CCCCCC3)nc(-c3ccncc3)nc2c1	12%	?	?	8.9µM*	-34%	?	0.01µM*	18%
CC(=O)N1c2ccc(S(=O)(=O)N(C)CC(=O)N(Cc3ccccc3)C(C)C)cc2CC1C (centres undefined)	-27%[46.1 µM]	-19	-8%	.	.	.	.	.
COc1ccc(NC(=O)c2cccc(S(=O)(=O)N3CCN(c4ccccc4)CC3)c2)c(OC)c1	-24%	-28	-10%	?	7%	?	22µM*	9%
COCCN1C(=O)COCc2cc(-c3ccc(N(C)C)cc3)ccc21	.	47	.	.	.	.	.	.
CCn1c(=O)c2cc(C(=O)Nc3ccccc3OC)sc2c2ccccc21	.	0	-11%	?	-5%	.	14µM*	-15%
Cn1c(COc2ccccc2)nnc1SCCN1CCOCC1	0%	24	1%	15%	3%	-8%	.	.
Cc1noc(C)c1S(=O)(=O)NC(=O)C1(C)CCN1C(=O)C1(c2ccc(Cl)cc2)CC1 (centres undefined)	.	3	14%	.	.	.	.	.
Cc1nn(Cc2c(F)c(F)c(F)c(F)c2F)c(C)c1NC(=O)c1ccc(COc2ccc(F)cc2)o1	-22%	?	?	2µM*	-4%	3.7µM*	14µM*	-23%
CN(Cc1ccco1)c1ncncc1-c1cccc(NS(C)(=O)=O)c1	.	.	-17%	.	.	.	.	.
CCCN(CCC)C(=O)Cn1nnc2sc(-c3ccccc3)cc2c1=O	18%[46.1 µM]	1	-6%	.	.	-14%[46.1 µM]	.	.
Cc1ccc(C(=O)N(Cc2cc3cccc(C)c3nc2N2CCC(O)CC2)C2CC2)cc1	.	.	-13%	.	.	.	.	.
Oc1ccc(-c2c(C3=CCCCC3)sc3ccccc23)cc1	.	-5	-16%	?	-29%	.	.	.
CCOC(=O)c1c(CN2CCN(CCO)CC2)n(C)c2cc(Br)c(OC)cc12	?	-18	-1%	2.8µM*	1%	8.2µM*!	10µM*	19%
COc1cccc(C(=O)Nc2ccc3nc(N4CCOCC4)cc(C)c3c2)c1	.	-9	-9%	?	5%	.	2.8µM*	17%
Cc1cccc(Nc2nc(-c3c(C)nc4ccccn34)cs2)c1	?	-95*	.	2.5µM*	-21%	?	14µM*	25µM*
Cc1nc(-c2ccc(C(=O)Nc3cccc(Br)c3)cc2)cs1	.	-68*	-40%	4.5µM*	-2%	.	2.8µM*	4µM*
[O-][n+]1c2ccccc2c2n1CCN=C2c1ccc(Cl)cc1	.	-1	20%	18%	-1%	.	.	.
O=C(Nc1cccc(C(F)(F)F)c1)C1CCN(S(=O)(=O)c2ccc(N3CCCC3=O)cc2)CC1	.	-66*	?	6.3µM*	-7%	.	8.9µM*	14µM*
COC(=O)C1=C(C)NC(=O)NC1c1ccc(-c2ccccc2Cl)o1 (centres undefined)	-13%	-22	?	?	-3%	-9%[46.1 µM]	22µM*	2%
Fc1ccccc1Nc1nc(-c2ccncc2)nc2ccccc12	?	35	?	2.2µM*	1%	?	8.9µM*	30%
CNC(=O)c1c(NC(=O)c2cc(=O)c3ccccc3o2)sc2c1CCC2	-3%[46.1 µM]	31	22%	.	.	.	.	.
Cc1cnc(NC(=O)C2CC(=O)N(c3cccc(Cl)c3)C2)s1 (centres undefined)	.	-99*	-13%	3.2µM*	-1%	.	8.9µM*	3.5µM*
CCC(=O)NC(c1cccs1)c1cc(Cl)c2cccnc2c1O (centres undefined)	.	?	-15%	4µM*	1%	.	7µM*	11µM*
CCOC(=O)C(NC(=O)c1ccccc1)(Nc1cccc(C)n1)C(F)(F)F (centres undefined)	0%	?	25%	-8%	3%	-20%[46.1 µM]	.	.
CN(C)c1ncc2nc(-c3ccc(F)cc3)c(=O)n(-c3ccccc3)c2n1	.	.	1%	.	.	.	.	.
SMILES	LASV entry inh	HCMV inh	FMDV inh	HCV inhibitor	SARS PLP yeast	MARV entry inh	HCV confirm	HCV host tox
O=C(O)C1CCC[C@@H]2[C@@H]3CC(CN12)[C@@H]1CCCCN1C3 (some centres undefined)	.	.	0%	.	.	.	.	.
COc1cc2c(cc1NC(=O)C(Cl)Cl)-c1ccc(NC(=O)C(Cl)Cl)cc1C2	?	-68*	2%	?	.	?	18µM*	?
Cc1cnc(C=NNC(N)=S)c2cccc(N)c12	8.9µM*	-20	-21%	?	.	7.1µM*	?	-33%
CCOC(=O)[C@@]1([C@@H](NC(=O)OC)c2ccccc2)CCCC1=O	.	.	.	.	.	12%[14.2 µM]	.	.
Cc1ccc2c(=O)n3c(nc2c1)C(Cc1ccc(O)cc1)NC(=O)c1ccc(Cl)cc1-3 (centres undefined)	.	59	.	?	-2%	.	.	.
COc1cc(NC(C)CCCN)c2ncccc2c1Oc1ccccc1 (centres undefined)	11%	11	-21%	7.9µM*	-24%	?	20µM*	-18%
COc1ccc(/C=N\NC(=O)c2ccccc2Br)cc1COc1c(F)c(F)cc(F)c1F	?	-81*	-21%	5µM*	-5%	6.3µM*	4.4µM*	22µM*
CCOc1ccccc1C(=O)Nc1ccc2nc(N3CCN(c4ncccn4)CC3)cc(C)c2c1	?	.	8.9µM*	2.2µM*	.	13µM*	5µM*	-79%
CN(C)S(=O)(=O)N1CCC(Oc2cccc(C(=O)NC3CCCCCC3)c2)CC1	?	-90*	?	2.8µM*	?	?	4.4µM*	7.9µM*
COC(=O)c1ccc2c(=O)n(CCCCCC(=O)NCCc3ccccc3)c(=O)[nH]c2c1	14%[46.1 µM]	77	-4%	.	.	.	.	.
O=[N+]([O-])c1ccc(/C=[N+](\[O-])[C@@H]2CCCC[C@@H]2/[N+]([O-])=C/c2ccc([N+](=O)[O-])o2)o1	?	-98*	32µM*	?	-8%	?	?	?
COc1cc(CNc2ccc(O)cc2)cc(Br)c1OCc1ccccc1	.	-39	-14%	?	-4%	.	.	.
COc1ccc(-c2cc(-c3ccccc3)c(C#N)c(SCC(=O)Nc3ncc(C)s3)n2)cc1	-14%	-12	-9%	4.5µM*	?	?	20µM*	9%
COc1ccc(CNc2ncnc3cc(Cl)ccc23)cc1	?	-65*	?	8.9µM*	-1%	?	25µM*	?
CN1OC[C@@H]2CN(S(=O)(=O)c3cccc4ccccc34)[C@H](c3ccc(-c4cccnc4)cc3)C[C@@H]21	.	11	-13%	.	.	.	.	.
